# Screens (PubChem BioAssay)
# PAFAH2 inh – inhibitors of human PAFAH2; AID 492956; 340,000 tested, 0.99% active; inhibition, % at 3.39 µM; Q99487; recombinant PAFAH2, FP-rhodamine activity probe, fluorescence polarization;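 active means inhibition above the mean over all tested compounds plus 3 SD, cut at about 30% in these data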;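 further: inhibitors block probe labeling of enzyme so polarization drops; 0% = enzyme with DMSO and 100% = wells lacking PAFAH2 protein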
# PAFAH1B2 inh – blocks human PAF acetylhydrolase 1b catalytic subunit 2. inhibition, % at 3.39 µM. 340,000 tested, 1.2% active. recombinant PAFAH1B2, FP-rhodamine activity probe, fluorescence polarization;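 active means inhibition above the mean of all tested compounds plus 3 SD, cut at about 24% in these data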;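 further: 0% = enzyme with DMSO and 100% = wells lacking PAFAH1B2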
# PAFAH1B3 inh – inhibitors of human PAFAH1B3; recombinant PAFAH1B3, FP-rhodamine probe, fluorescence polarization; inhibition, % at 3.39 µM; 340,000 tested, 0.28% active;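 active means inhibition above the screen-wide average of all tested compounds plus 3 SD, cut at about 25% in these data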;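 further: 0% = enzyme with DMSO only and 100% = wells lacking PAFAH1B3 protein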
# pPAFAH FP inh – inhibitors of human plasma PAF acetylhydrolase (pPAFAH). AID 463082. Q13093. inhibition, % at 3.39 µM. recombinant pPAFAH, FP-rhodamine probe fluorescence polarization. 330,000 tested, 1.5% active;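 active means inhibition above the mean inhibition across the screen plus 3 SD, cut at about 25% in these data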;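 further: inhibitors block binding of the rhodamine activity-based probe so polarization drops; 0% = enzyme with DMSO and 100% = wells lacking pPAFAH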
# Target sequence (Q13093 whole entry, looked up): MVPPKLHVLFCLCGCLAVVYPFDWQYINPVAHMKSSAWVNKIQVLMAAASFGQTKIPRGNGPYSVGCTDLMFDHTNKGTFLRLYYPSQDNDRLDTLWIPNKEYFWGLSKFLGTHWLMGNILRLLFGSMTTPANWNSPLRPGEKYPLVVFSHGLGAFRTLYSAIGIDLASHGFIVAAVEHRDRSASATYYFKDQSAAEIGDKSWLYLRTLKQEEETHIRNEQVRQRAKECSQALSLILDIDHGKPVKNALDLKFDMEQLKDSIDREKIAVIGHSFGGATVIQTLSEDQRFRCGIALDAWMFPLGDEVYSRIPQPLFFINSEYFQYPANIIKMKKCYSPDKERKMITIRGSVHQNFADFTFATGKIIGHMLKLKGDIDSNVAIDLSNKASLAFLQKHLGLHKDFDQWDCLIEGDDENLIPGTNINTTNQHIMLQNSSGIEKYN
# PME-1 inh – blocks human protein phosphatase methylesterase 1; 320,000 tested, 0.53% active; inhibition, % at 5.9 µM; Q9Y570; AID 2130; recombinant PME-1, FP-Rh probe fluorescence polarization;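 active means inhibition above the campaign mean of all compounds plus 3 SD, cut at about 26% in these data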;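 further: competitive labeling of PME-1 active site by serine hydrolase directed probe; 0% = PME-1 with DMSO and 100% = wells lacking PME-1 enzyme; inhibitors block probe labeling so polarization falls and inhibition rises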
# Fam108B inh – blocks mouse Fam108B hydrolase in RBBP9 counter-screen. recombinant Fam108B, FP-Rh probe fluorescence polarization. 300,000 tested, 0.33% active. inhibition, % at 9.51 µM;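 active means inhibition above the screen mean inhibition plus 3 SD, computed separately per campaign, cut at about 18% in these data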;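 further: inhibitors lower polarization as less probe binds the enzyme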
# PAFAH2 FP conf – PAFAH2 (human) inhibition, confirmed. recombinant PAFAH2, FP-rhodamine activity probe, fluorescence polarization. inhibition, % at 3.39 µM. 2,300 tested, 65% active. shares compounds with PAFAH2 inh;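 active means mean inhibition over three repeats above a set limit taken from the earlier primary screen, cut at about 30% in these data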;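 further: inhibitor blocks binding of rhodamine activity probe so polarization falls; 0% = enzyme with DMSO and 100% = wells lacking PAFAH2 protein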
# * hit, by the source's call; . = not tested or not shown. Hits are enriched below; roughly 2.8% of the tested compounds scored in any of these assays.
SMILES,PAFAH2 inh,PAFAH1B2 inh,PAFAH1B3 inh,pPAFAH FP inh,PME-1 inh,Fam108B inh,PAFAH2 FP conf
COC(=O)CCNCCSc1nnc(-c2ccco2)n1Cc1ccccc1,2,4,-2,3,-3,-3,.
Cc1cc(C(=O)O)ccc1N=Cc1c(O)ccc2ccccc12,-3,4,6,3,1,-5,.
COc1ccccc1CNC(=O)COC(=O)/C=C/c1cccs1,50*,5,6,14,1,3,37*
O=C(COC(=O)/C=C/c1ccccc1Cl)NCCc1ccc(Cl)cc1Cl,66*,1,6,6,-7,-8,52*
CCOc1ccc(/C=N/NC(=O)c2[nH]ncc2Br)c(O)c1,7,7,7,6,1,-3,.
COCCCn1c(C)cc(C(=O)CN2c3cccc4cccc(c34)S2(=O)=O)c1C,8,2,1,2,1,.,.
NC(=O)NC(=O)COC(=O)c1sc2ccccc2c1Cl,-49,-36,-17,-2,3,-116,.
CC(C)(C)C(=O)OC/C(N)=N/OC(=O)c1ccc(Cl)cc1,85*,11,3,10,6,0,65*
CCN(CC)c1ccc(C(=O)OCC(=O)Nc2cc(C)on2)cc1,90*,0,6,16,7,.,66*
O=C(Nc1ccnn1C1CCN(C(=O)Cc2ccccc2F)CC1)C1CC1,-4,2,-5,2,7,3,.
COc1cccc(/C=C/C(=O)OCC(=O)NCc2ccco2)c1,29,0,-2,11,2,4,.
O=c1oc(-c2cccs2)nc2sc3c(c12)CCC3,56*,4,8,-4,-6,2,48*
C[C@H](NS(=O)(=O)c1ccccc1F)C(=O)OCC(=O)Nc1ccc2c(c1)OCCO2,4,3,3,9,.,.,.
Cc1cc(C)c(N(CC(=O)NCc2ccccc2)C(=O)c2csnn2)c(C)c1,-5,-3,1,-4,1,4,.
O=C(/C=C/c1ccc(O)c(O)c1)OC(Cc1ccc(O)c(O)c1)C(=O)O (centres undefined),8,5,10,6,-10,1,.
CN(C)S(=O)(=O)c1cccc(NC(=O)COC(=O)c2ccc3c(c2)OCO3)c1,55*,6,-1,7,1,-1,57*
O=C(COC(=O)c1cccnc1Cl)Nc1cc(S(=O)(=O)N2CCCCCC2)ccc1Cl,32*,6,7,.,.,.,24
Cc1csc2nc(SCC(=O)Nc3ccccc3F)[nH]c(=O)c12,1,4,9,2,-8,-9,.
COc1cc(C(NC(C)=O)NC(C)=O)ccc1OCc1ccccc1,0,5,9,1,-4,-1,.
CS(=O)(=O)c1ccc(C(=O)OCC(=O)Nc2cccnc2Cl)cc1[N+](=O)[O-],12,-5,4,-1,.,.,.
O=C(COC(=O)CC1CCCCC1)Nc1c(Cl)cccc1Cl,38*,7,3,20,14,.,31*
CS(=O)(=O)c1ccc(C(=O)OCc2nnc(-c3ccccc3)o2)cc1[N+](=O)[O-],16,-3,3,.,.,.,.
N#Cc1c(N)[nH]c(=S)c(C#N)c1-c1ccccc1,11,9,2,5,4,-1,.
Cc1cc(=O)n2[nH]c(SCc3ccccc3Cl)nc2n1,40*,4,6,21,-5,0,28
CC(=O)c1cccc(NC(=O)COC(=O)c2ccc3c(c2)OCO3)c1,74*,-4,-3,1,-2,.,71*
SMILES,PAFAH2 inh,PAFAH1B2 inh,PAFAH1B3 inh,pPAFAH FP inh,PME-1 inh,Fam108B inh,PAFAH2 FP conf
CCN(c1ccc(NC(=O)COC(=O)c2cccs2)cc1)C(C)C,30*,-6,5,11,0,1,19
O=C(OCc1nnc(-c2ccccc2)o1)c1ccc2c(c1)OCCO2,75*,-1,-1,10,0,-2,60*
COc1cccc(C(=O)O/N=C(\N)CS(=O)(=O)c2ccccc2)c1,64*,-2,1,21,-3,-1,45*
CSc1ccccc1NC(=O)COC(=O)c1ccc(O)cc1,54*,2,9,16,-3,0,38*
Cc1cccc(C)c1NC(=O)COC(=O)c1ccc2c(c1)OCO2,28,2,-4,5,-2,3,.
COC(=O)CCC(=O)Oc1ccc(OC(=O)CCC(=O)OC)cc1,.,.,.,-5,-3,7,.
CC(C)(C)NC(=O)COC(=O)c1ccc(NC(=O)CC#N)cc1,67*,4,2,7,0,-1,53*
CC(=O)c1cccc(NC(=O)COC(=O)c2cccs2)c1,81*,4,0,8,-8,1,77*
O=C(COC(=O)/C=C/c1cccs1)Nc1cccc(S(=O)(=O)N2CCCC2)c1,64*,1,11,5,4,3,57*
COc1cc(/C=C2/SC(=S)N(CC(=O)O)C2=O)ccc1OCC(=O)Nc1ccc(C)c(C)c1,8,7,10,3,0,-2,.
Cc1[nH]c2ccccc2c1/C=N/n1cnnc1,6,9,8,2,4,2,.
CCc1ccc(/C=C2\Oc3c(ccc(O)c3CN3CCN(CCO)CC3)C2=O)cc1,58*,-1,0,2,-10,1,39*
Cc1ccc(C(=O)OCC(=O)NCc2cccs2)cc1C,54*,3,-2,7,3,2,51*
O=[N+]([O-])c1ccc(N/N=C/c2c[nH]c3ccccc23)cc1,-5,7,10,17,11,2,.
Cc1cccc(CNC(=O)C2CCC(=O)N(Cc3ccccc3F)C2)n1 (centres undefined),2,1,1,.,.,.,.
Cc1ccccc1NC(=O)COC(=O)c1ccc(S(C)(=O)=O)c([N+](=O)[O-])c1,39*,1,-2,11,1,-4,13
Cc1noc(C)c1COc1ccc(C(=O)OCC(=O)Nc2ccc3c(c2)OCO3)cc1,80*,0,3,15,-6,1,86*
O=C(CCCOC(=O)c1ccc(O)cc1)c1ccccc1,50*,8,8,13,.,.,45*
CCN(CC)c1ccc(/C=C/c2ccc3ccc(OC)cc3[n+]2CC)cc1,-30,-17,-3,-8,-89,-84,.
CCOc1ccccc1N(C)S(=O)(=O)c1ccc2c(c1)CCN2C(=O)CCC(=O)O,1,4,0,6,4,4,.
O=C1c2ccccc2[C@@H]2C[C@@H](O)[C@H](Nc3cccc(C(F)(F)F)c3)CCN12,40*,5,11,23,.,.,30*
